“And” between values parts separate entries of the source, which are not always exact repeats. Equal entries are not always repeated. Hit rate of the full screen: of about 5,500 compounds, about 2,000 (36%) were called active. About 18% were inconclusive and are not listed. Rule as the data show it: active = normalized growth mostly below about 0.91 (no sharp cut-off); inconclusive = no clear call, values can overlap the other calls; inactive = mostly above about 0.92. The list shows a part of the results.
Experiment: chemical genetic growth profiling, strain panel (AID 1159580);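 also: tested at 20 µM; growth read once vehicle control cultures reached saturation at 30 °C; 1 = growth at the plate median or of vehicle wells; lower values mean less growth of the strain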
Conditions: S. cerevisiae deletion strains, growth OD

Measured: normalized growth

CO[C@@]12[C@@H]3NC3CN1C1=C(C(=O)C(N)=C(C)C1=O)[C@@H]2COC(N)=O (some centres not stated)
inactive: locus YAL013W, strain DEP1, active compounds read low 0.997 | locus YAL021C, strain ccr4, active compounds read low 0.98 | locus YAL026C, strain drs2, active compounds read low 0.969 | locus YAL030W, strain snc1, active compounds read low 0.989 | locus YBL061C, strain skt5, active compounds read low 0.964 | locus YBR009C, strain hhf1, active compounds read low 1 | locus YBR021W, strain FUR4, active compounds read low 0.995 | locus YBR023C, strain chs3, active compounds read low 0.962 | locus YBR171W, strain sec66, active compounds read low 0.958 | locus YBR229C, strain ROT2, active compounds read low 1 | locus YBR231C, strain swc5, active compounds read low 0.954 | locus YBR279W, strain paf1, active compounds read low 0.978 | locus YCL011C, strain gbp2, active compounds read low 0.95 | locus YCL016C, strain dcc1, active compounds read low 1.01 | locus YCL029C, strain bik1, active compounds read low 0.971 | locus YCL069W, strain vba3, active compounds read low 0.984 | locus YCR088W, strain abp1, active compounds read low 0.971 | locus YDL005C, strain med2, active compounds read low 0.972 | locus YDL035C, strain GPR1, active compounds read low 1 | locus YDL040C, strain nat1, active compounds read low 0.973 | locus YDL074C, strain BRE1, active compounds read low 1.04 | locus YDL101C, strain DUN1, active compounds read low 1.01 | locus YDL134C, strain PPH21, active compounds read low 1.01 | locus YDL185W, strain tfp1, active compounds read low 0.972 | locus YDL192W, strain arf1, active compounds read low 0.974 | locus YDR001C, strain nth1, active compounds read low 0.954 | locus YDR069C, strain doa4, active compounds read low 0.926 | locus YDR101C, strain arx1, active compounds read low 1 | locus YDR137W, strain rgp1, active compounds read low 0.955 | locus YDR150W, strain NUM1, active compounds read low 0.987 | locus YDR159W, strain sac3, active compounds read low 0.998 | locus YDR162C, strain NBP2, active compounds read low 1.05 | locus YDR195W, strain ref2 0.879 | locus YDR297W, strain sur2, active compounds read low 0.966 | locus YDR318W, strain mcm21, active compounds read low 0.977 | locus YDR334W, strain swr1, active compounds read low 0.934 | locus YDR335W, strain msn5, active compounds read low 0.963 | locus YDR388W, active compounds read low 0.982 | locus YDR392W, strain spt3, active compounds read low 1.06 | locus YDR502C, strain sam2, active compounds read low 1.01 | locus YEL003W, strain gim4, active compounds read low 0.973 | locus YEL037C, strain rad23, active compounds read low 0.975 | locus YEL061C, strain CIN8 (second series), active compounds read low 0.95 | locus YEL061C, strain CIN8, active compounds read low 0.998 | locus YER015W, strain faa2, active compounds read low 1 | locus YER016W, strain bim1, active compounds read low 1.01 | locus YER110C, active compounds read low 0.968 | locus YER111C, strain swi4, active compounds read low 0.981 | locus YER155C, strain BEM2 (second series), active compounds read low 0.962 | locus YER155C, strain BEM2, active compounds read low 0.993 | locus YER167W, strain BCK2, active compounds read low 0.994 | locus YFR010W, strain ubp6, active compounds read low 0.927 | locus YGL078C, strain dbp3, active compounds read low 0.996 | locus YGL086W, strain mad1, active compounds read low 0.963 | locus YGL167C, strain pmr1, active compounds read low 0.94 | locus YGL173C, strain kem1, active compounds read low 0.981 | locus YGL227W, strain vid30, active compounds read low 0.974 | locus YGL240W, strain doc1, active compounds read low 0.966 | locus YGL248W, strain PDE1, active compounds read low 1 | locus YGL253W, strain hxk2, active compounds read low 0.988 | locus YGR078C, strain PAC10, active compounds read low 1.04 | locus YGR135W, strain pre9, active compounds read low 1.02 | locus YGR229C, strain SMI1, active compounds read low 1.02 | locus YGR252W, strain gcn5, active compounds read low 0.943 | locus YHR013C, strain ard1, active compounds read low 0.985 | locus YHR027C, strain rpn1, active compounds read low 0.978 | locus YHR030C, strain SLT2, active compounds read low 0.993 and 0.988 | locus YHR079C, strain IRE1 (second series), active compounds read low 0.994 | locus YHR079C, strain IRE1, active compounds read low 0.957 | locus YHR094C, strain hxt1, active compounds read low 0.975 | locus YHR129C, strain ARP1, active compounds read low 1 | locus YHR142W, strain chs7, active compounds read low 0.987 | locus YHR200W, strain rpn10, active compounds read low 0.971 | locus YIL066C, strain RNR3, active compounds read low 0.998 | locus YIL073C, strain SPO22, active compounds read low 0.914 | locus YIL125W, strain kgd1, active compounds read low 0.996 | locus YIR030C, strain dcg1, active compounds read low 0.991 | locus YJL092W, strain hpr5, active compounds read low 0.936 | locus YJL095W, strain BCK1 (second series), active compounds read low 0.967 | locus YJL095W, strain BCK1, active compounds read low 1.04 and 0.999 | locus YJL115W, strain asf1, active compounds read low 0.968 | locus YJL129C, strain trk1, active compounds read low 0.96 | locus YJL134W, strain LCB3, active compounds read low 1 | locus YJL154C, strain vps35, active compounds read low 0.958 | locus YJL164C, strain tpk1, active compounds read low 1.01 | locus YJL166W, strain qcr8, active compounds read low 0.932 | locus YJL168C, strain set2, active compounds read low 0.983 | locus YJL187C, strain SWE1 (second series), active compounds read low 1.01 | locus YJL187C, strain SWE1, active compounds read low 0.98 | locus YJR043C, strain POL32, active compounds read low 0.98 | locus YJR066W, strain TOR1, active compounds read low 0.941
active: locus YCL061C, strain MRC1, active compounds read low 0.919

Reference: PubChem BioAssay AID1159580 (chemical genetic matrix, 2015)
